Data taken from ChEMBL document CHEMBL4296182, “CO-ADD screening of NIH NCI Diversity Set V”.
For part of these data: Potency and affinity values are given separately.

Key:
[1] = tested on: Staphylococcus aureus; assay: Antibacterial activity against Staphylococcus aureus MRSA ATCC 43300 (CO-ADD:GP_020); MIC in CAMBH media using NBS plates, by Resazurin F(560/590); type: functional; conditions: Concentration 20 uM, ASSAY_TEST Inhibition of Bacterial Growth, detection method Resazurin, Fluorescence (ex560/em590), MEDIA CAMHB, plate type 384well, CORNING #3640, time 18 hr
[2] = tested on: Acinetobacter baumannii; assay: Antibacterial activity against Acinetobacter baumannii ATCC 19606 (CO-ADD:GN_034); MIC in CAMBH media using NBS plates, by Resazurin F(560/590); type: functional; conditions: Concentration 20 uM, ASSAY_TEST Inhibition of Bacterial Growth, detection method Resazurin, Fluorescence (ex560/em590), MEDIA CAMHB, plate type 384well, CORNING #3640, time 18 hr
[3] = tested on: Escherichia coli; assay: Antibacterial activity against Escherichia coli ATCC 25922 (CO-ADD:GN_001); MIC in CAMBH media using NBS plates, by Resazurin F(560/590); type: functional; conditions: Concentration 20 uM, ASSAY_TEST Inhibition of Bacterial Growth, detection method Resazurin, Fluorescence (ex560/em590), MEDIA CAMHB, plate type 384well, CORNING #3640, time 18 hr
[4] = tested on: Klebsiella pneumoniae; conditions: Concentration 20 uM; ASSAY_TEST Inhibition of Bacterial Growth; detection method Absorption (OD600); MEDIA CAMHB; plate type 384well; NBS; CORNING #3640; time 18 hr
[5] = tested on: Candida albicans; conditions: 20 µM
[6] = tested on: Cryptococcus neoformans; conditions: Concentration 20 uM; ASSAY_TEST Inhibition of Fungal Growth; detection method Resazurin; Absorption (OD600-OD570); plate type 384well; NBS; CORNING #3640

Row | SMILES | Inhibition [1] [%] | Inhibition [2] [%] | Inhibition [3] [%] | Inhibition [4] [%] | Inhibition [5] [%] | Inhibition [6] [%]
1 | O=C1CCCc2cc3c(cc21)CC1(C3)Cc2cc3c(cc2C1)C(=O)CCC3 | 15.97 | -9.78 | 9.88 | 10.84 | 3.32 | -3.34
2 | O=C(O)CCC1(c2ccccc2)NC(=O)NC1=O (configuration not stated) | 11.61 | -12.39 | 7.41 | 2.37 | -1.18 | -9.46
3 | COc1cc(NC(=O)c2cc3ccccc3cc2O)c(OC)cc1Cl | 15.9 | 4.67 | -1.76 | 8.39 | 2.82 | -1.31
4 | NNC(=O)Cc1cc(O)[nH]n1 | 0.66 | -1.89 | 4.91 | -1.33 | 1.93 | -9.5
5 | O=[N+]([O-])c1ccc(/C=C\c2ccncc2)cc1 | -4.43 | 17.7 | -9.25 | 16.94 | 3.43 | -1.17
6 | CC1(CN2CCCC2)CCC(NC(=O)C(c2ccccc2)c2ccccc2)C(C)(C)O1 (configuration not stated) | 23.4 | 6.65 | 12.21 | 18.43 | 0.1 | -5.78
7 | C=CCN(CC=C)C(=O)Nc1cc(OC)ccc1OC | -0.3 | -10.17 | 5.84 | 8.16 | 3.21 | -3.48
8 | c1ccn(CCc2ccncc2)c1 | 10.09 | -4.91 | 7.14 | 10.92 | 2.03 | -5.95
9 | COC(=O)c1ccc(C(=O)OC)c(O)n1 | 3.27 | 9.07 | 2.76 | 7.35 | 0.7 | -5.98
10 | Cn1c(=O)c2nc(COc3ccc(C(C)(C)C)cc3)[nH]c2n(C)c1=O | -1.06 | -14.84 | 1.91 | 9.47 | 3.68 | -17.46
11 | CC1=NC2=CC=CC3=NC(C(Cl)(Cl)Cl)=NC(=N1)N23 | -3.19 | 10.22 | 9.49 | 11.94 | 1.15 | -10.05
12 | CC1CC=C(O)C12OCC(C)(C)CO2 (configuration not stated) | 3.19 | -6.5 | 5.59 | 14.38 | 0.02 | -5.4
13 | c1ccc2sc(SCSc3nc4ccccc4s3)nc2c1 | -0.38 | -17.15 | 3.51 | 4.08 | 12.5 | -13.87
14 | COCC(=O)Oc1cc(-c2ccc(C)cc2C)c(OC(=O)COC)c(-c2ccc(C)cc2C)c1 | 8.14 | -8.27 | 6.56 | 4.04 | 7.18 | -1.11
15 | FC(F)(F)c1cccc(OCC2CN=C(S)O2)c1 (configuration not stated) | 8.92 | 11.68 | -6.27 | 16.05 | 8.74 | 3.63
16 | c1ccc(CSc2nc3c[nH]cnc-3n2)cc1 | 8.72 | -4.41 | 6.08 | 8.84 | 0.41 | 13.03
17 | CCC(CC)c1ncc[nH]1 | -6.72 | -6.57 | 9.75 | 17.39 | -1.38 | -3.12
18 | Cc1nc(C(N)=O)nc2ccccc12 | 17.26 | -10.29 | 6.82 | 15.63 | 0.61 | 1.62
19 | CC(=O)c1c(O)c(C)c(O)c2c1OC1=CC(=O)/C(=C(/C)N)C(=O)C12C (configuration not stated) | -3.02 | 6.34 | 8.14 | 14.26 | 6.96 | -10.35

Row | SMILES | Inhibition [1] [%] | Inhibition [2] [%] | Inhibition [3] [%] | Inhibition [4] [%] | Inhibition [5] [%] | Inhibition [6] [%]
20 | COc1cc(C(=O)C(=O)c2cc(OC)c(O)c(OC)c2)cc(OC)c1O | 3.22 | 7.73 | -5.19 | 5.73 | 3.18 | 0.06
21 | c1ccc2[nH]c(-c3ccncc3)nc2c1 | 11.19 | -5.55 | 7.11 | 18.73 | -0.07 | -8.67
22 | COc1ccc(Br)c2c1C(=O)CC2 | 10.21 | -14.67 | 12.53 | -2.44 | 20.7 | -15.03
23 | COc1ccc(C(=S)N2CCN(c3cccc(Cl)c3)CC2)cc1 | 13.14 | 2 | 3.07 | 17.03 | 9.51 | -10.07
24 | NC(S)=Nc1cccc(Cl)c1 | 9.52 | -8.51 | 1.81 | 0.23 | 2.81 | -2.86
25 | CN(C)S(=O)(=O)N1C(=O)c2ccccc2C1=O | 5.4 | 12.12 | -0.21 | 11.91 | 5.89 | -1.33
26 | Cc1ccc(Cl)cc1NC(=O)c1cc2ccccc2cc1O | 5.29 | -8.92 | 15.86 | 12.1 | 4.11 | -7.39
27 | CSc1nc(Cl)c(Br)c(Nc2cnc(O)nc2O)n1 | 5.42 | 6.52 | -1.71 | 4.64 | -2.17 | 0.33
28 | NS(=O)(=O)c1cc2c(cc1Cl)NC(Cc1ccccc1)NS2(=O)=O (configuration not stated) [BENZYLHYDROCHLOROTHIAZIDE] | 8.57 | 4.78 | 13.54 | 17.47 | 3.24 | -10.94
29 | CCN(CC)C(=O)Cn1ccc(NC(C)=O)nc1=O | -5.08 | -19.36 | 5.52 | 3.42 | 0.38 | -8.8
30 | CCOC(=O)c1c(C)nc(C)c(C(=O)OCC)c1-c1ccc(OC)cc1 | 0.94 | 2.04 | -21.92 | 2.6 | 6.74 | 19.28
31 | CC(C)=CCC/C(C)=C\C(N)=O | -1.13 | -1.29 | 11.31 | -1.44 | -0.52 | -3.28
32 | CSc1nnc(-c2cccs2)[nH]1 | 9.02 | -12.85 | 11.01 | 0.04 | 1.33 | -11.54
33 | C=CCNC(S)=Nc1c(N)n(C)c(=O)n(C)c1=O | 11.89 | 5.83 | -15.58 | 18.14 | 8.36 | 18.71
34 | Cn1c2c(c(=O)n(C)c1=O)NC1(N2)C(=O)Nc2ccccc21 (configuration not stated) | 7.94 | -15.14 | 2.31 | 1.11 | 4.78 | -2.52
35 | Nc1nc(O)c2ncn(C3CCCC3)c2n1 | 3.29 | -9.23 | 3.79 | 16.95 | -0.06 | -9.03
36 | Cc1ccc(S(=O)(=O)Oc2cc(N)c3c(n2)CCC3)cc1 | 2.13 | -12.3 | 7.8 | 9.4 | 1.38 | -7.75
37 | COc1ccccc1/C=C(\C#N)C(=O)O | 12.51 | 1.75 | 5.31 | 6.46 | 6.96 | -7.1
